In ChEMBL document CHEMBL2218924, “A broad activity screen in support of a chemogenomic map for kinase signalling research and drug discovery” (Biochem J, 2013) one finds residual activity data, which are given here for seven compounds.

The target in assay [1] is Tyrosine-protein kinase SYK (Homo sapiens) (UniProt P43405). The note with it: at 10 µM.
Assay [2] addresses T1, Mitogen-activated protein kinase kinase kinase 7 (Homo sapiens) (UniProt O43318).
T1 sequence (whole entry): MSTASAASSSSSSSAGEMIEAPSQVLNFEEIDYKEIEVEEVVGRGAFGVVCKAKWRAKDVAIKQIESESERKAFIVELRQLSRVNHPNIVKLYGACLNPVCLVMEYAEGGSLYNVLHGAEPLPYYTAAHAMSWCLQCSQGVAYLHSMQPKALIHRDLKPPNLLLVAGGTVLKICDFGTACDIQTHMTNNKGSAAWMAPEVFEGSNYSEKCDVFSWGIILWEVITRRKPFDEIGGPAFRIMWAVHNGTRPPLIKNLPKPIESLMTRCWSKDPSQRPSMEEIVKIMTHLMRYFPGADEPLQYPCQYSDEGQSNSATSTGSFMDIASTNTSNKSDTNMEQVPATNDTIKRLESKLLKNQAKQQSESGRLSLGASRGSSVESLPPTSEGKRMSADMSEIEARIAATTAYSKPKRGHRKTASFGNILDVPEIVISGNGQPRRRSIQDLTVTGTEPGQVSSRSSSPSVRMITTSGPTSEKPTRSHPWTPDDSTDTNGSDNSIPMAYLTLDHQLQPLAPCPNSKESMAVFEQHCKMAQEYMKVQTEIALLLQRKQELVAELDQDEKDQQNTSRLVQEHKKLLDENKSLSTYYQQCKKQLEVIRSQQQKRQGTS
The settings on record: at 1 µM.

The target of assay [3] is T1, Mitogen-activated protein kinase kinase kinase 7 (Homo sapiens). The note with it: at 10 µM.
For assay [4], the target named is T2, Serine/threonine-protein kinase TAO1 (Homo sapiens) (UniProt Q7L7X3).
T2 sequence (whole entry): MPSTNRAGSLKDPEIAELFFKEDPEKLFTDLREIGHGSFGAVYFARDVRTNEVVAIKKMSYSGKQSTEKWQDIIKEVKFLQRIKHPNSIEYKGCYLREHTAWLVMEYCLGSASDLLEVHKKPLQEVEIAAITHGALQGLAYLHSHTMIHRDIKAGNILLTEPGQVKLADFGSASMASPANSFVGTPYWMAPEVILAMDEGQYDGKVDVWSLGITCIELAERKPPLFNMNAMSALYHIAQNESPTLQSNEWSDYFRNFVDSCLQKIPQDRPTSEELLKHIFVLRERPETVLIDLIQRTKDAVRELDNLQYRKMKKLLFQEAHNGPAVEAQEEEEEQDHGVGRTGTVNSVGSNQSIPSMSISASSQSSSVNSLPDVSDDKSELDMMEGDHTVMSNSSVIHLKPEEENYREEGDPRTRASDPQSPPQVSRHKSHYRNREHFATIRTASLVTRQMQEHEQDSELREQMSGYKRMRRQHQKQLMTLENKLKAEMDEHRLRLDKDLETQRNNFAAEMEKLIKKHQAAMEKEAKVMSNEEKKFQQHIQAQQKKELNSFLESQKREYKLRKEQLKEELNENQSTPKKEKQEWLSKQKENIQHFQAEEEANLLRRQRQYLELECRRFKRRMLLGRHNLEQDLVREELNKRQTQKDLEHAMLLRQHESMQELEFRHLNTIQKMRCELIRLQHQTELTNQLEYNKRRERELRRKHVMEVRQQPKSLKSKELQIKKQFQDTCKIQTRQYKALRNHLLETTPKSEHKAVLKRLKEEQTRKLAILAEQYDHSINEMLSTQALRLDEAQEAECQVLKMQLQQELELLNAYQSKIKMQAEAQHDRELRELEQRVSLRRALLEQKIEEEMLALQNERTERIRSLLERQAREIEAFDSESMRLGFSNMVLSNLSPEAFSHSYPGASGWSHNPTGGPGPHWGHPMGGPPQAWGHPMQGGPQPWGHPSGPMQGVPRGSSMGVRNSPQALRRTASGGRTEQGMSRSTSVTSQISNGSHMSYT
The note with it: at 1 µM.

Assay [5] has as its target T2, Serine/threonine-protein kinase TAO1 (Homo sapiens). The settings on record: at 10 µM.
Assay [6] concerns the target T3, Serine/threonine-protein kinase TAO2 (Homo sapiens) (UniProt Q9UL54).
T3 sequence (whole entry): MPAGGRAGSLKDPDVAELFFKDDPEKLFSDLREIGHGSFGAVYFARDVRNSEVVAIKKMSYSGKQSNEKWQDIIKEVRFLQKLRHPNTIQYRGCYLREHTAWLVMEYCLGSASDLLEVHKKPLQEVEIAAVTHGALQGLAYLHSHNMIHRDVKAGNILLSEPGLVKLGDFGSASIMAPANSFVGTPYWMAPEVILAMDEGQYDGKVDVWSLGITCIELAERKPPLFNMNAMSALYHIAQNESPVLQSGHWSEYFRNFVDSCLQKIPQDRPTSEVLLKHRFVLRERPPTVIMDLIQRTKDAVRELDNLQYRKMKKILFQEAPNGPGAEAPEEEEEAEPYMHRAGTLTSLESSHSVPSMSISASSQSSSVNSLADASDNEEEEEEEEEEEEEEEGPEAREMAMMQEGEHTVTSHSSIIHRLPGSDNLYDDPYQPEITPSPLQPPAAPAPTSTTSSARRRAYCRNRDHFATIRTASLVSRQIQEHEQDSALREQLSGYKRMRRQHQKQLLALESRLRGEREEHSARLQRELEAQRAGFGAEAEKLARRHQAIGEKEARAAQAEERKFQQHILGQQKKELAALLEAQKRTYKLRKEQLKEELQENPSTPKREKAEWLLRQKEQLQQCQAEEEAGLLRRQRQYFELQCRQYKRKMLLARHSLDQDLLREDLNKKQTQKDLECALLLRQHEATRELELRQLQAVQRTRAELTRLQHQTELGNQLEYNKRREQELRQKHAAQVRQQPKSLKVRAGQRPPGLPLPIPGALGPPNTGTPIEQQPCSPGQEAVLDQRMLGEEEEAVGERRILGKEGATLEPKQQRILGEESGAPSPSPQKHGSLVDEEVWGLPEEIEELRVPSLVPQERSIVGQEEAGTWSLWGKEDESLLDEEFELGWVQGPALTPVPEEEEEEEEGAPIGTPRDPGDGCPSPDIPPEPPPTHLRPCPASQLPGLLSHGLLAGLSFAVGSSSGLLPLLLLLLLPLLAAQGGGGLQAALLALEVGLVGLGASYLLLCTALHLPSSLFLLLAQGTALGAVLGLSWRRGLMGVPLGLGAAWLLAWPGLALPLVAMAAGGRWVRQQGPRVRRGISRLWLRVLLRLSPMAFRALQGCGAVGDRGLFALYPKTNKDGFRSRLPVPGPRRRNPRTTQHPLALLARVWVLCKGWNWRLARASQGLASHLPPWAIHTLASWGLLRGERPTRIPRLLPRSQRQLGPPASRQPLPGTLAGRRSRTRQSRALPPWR
The settings on record: at 1 µM.

Assay [7] addresses T3, Serine/threonine-protein kinase TAO2 (Homo sapiens). The settings on record: at 10 µM.
Assay [8] addresses T4, Serine/threonine-protein kinase TAO3 (Homo sapiens) (UniProt Q9H2K8).
T4 sequence (whole entry): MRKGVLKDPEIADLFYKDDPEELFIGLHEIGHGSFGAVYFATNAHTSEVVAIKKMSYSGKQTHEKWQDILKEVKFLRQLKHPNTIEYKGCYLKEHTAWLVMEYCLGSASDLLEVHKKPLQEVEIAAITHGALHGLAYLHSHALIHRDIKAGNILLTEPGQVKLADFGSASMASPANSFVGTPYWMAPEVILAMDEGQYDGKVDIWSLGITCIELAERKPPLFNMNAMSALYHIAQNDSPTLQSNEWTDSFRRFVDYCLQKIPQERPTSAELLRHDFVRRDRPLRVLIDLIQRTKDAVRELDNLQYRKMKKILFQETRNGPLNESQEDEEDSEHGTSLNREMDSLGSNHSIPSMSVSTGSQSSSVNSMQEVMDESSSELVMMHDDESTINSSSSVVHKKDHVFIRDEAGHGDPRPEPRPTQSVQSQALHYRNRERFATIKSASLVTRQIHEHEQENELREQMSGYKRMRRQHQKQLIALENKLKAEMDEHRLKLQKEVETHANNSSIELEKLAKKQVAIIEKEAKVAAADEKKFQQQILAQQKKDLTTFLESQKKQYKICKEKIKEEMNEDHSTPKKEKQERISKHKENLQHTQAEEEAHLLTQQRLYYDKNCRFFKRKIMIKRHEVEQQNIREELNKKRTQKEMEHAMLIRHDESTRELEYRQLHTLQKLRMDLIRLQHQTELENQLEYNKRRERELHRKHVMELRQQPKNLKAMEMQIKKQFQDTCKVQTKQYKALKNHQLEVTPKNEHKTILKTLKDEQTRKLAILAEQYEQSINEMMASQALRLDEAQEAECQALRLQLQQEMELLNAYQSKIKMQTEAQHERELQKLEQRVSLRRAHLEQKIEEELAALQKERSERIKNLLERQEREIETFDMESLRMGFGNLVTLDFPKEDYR
The note with it: at 1 µM.

Assay [9] deals with T4, Serine/threonine-protein kinase TAO3 (Homo sapiens). The note with it: at 10 µM.
The target of assay [10] is T5, Serine/threonine-protein kinase TBK1 (Homo sapiens) (UniProt Q9UHD2).
T5 sequence (whole entry): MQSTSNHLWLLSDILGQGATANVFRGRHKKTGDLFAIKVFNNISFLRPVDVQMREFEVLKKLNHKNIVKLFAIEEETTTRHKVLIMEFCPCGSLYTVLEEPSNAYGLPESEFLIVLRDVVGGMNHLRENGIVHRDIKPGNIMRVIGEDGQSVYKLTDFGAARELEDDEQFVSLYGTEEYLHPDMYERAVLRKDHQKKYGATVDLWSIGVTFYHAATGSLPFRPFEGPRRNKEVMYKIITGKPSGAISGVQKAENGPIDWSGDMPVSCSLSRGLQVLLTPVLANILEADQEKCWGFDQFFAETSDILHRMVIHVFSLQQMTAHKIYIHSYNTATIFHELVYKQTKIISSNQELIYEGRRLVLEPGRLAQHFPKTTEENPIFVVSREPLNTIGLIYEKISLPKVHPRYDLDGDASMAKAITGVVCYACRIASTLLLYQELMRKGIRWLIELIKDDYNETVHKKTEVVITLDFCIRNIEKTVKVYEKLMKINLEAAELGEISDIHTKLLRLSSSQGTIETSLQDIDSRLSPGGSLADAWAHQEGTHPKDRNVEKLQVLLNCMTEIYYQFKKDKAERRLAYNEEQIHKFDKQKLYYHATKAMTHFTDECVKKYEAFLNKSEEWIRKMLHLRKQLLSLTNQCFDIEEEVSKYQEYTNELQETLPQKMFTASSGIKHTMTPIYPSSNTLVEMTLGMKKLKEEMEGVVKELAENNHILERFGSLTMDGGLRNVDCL
The note with it: at 1 µM.

With `O=C1Nc2ccc(Cl)cc2/C1=C/c1cc(Cl)c(O)c(Cl)c1`, the residual activity in assay [1] was 56%; in assay [2], 83%; in assay [3], 75%; in assay [4] it was 62%; in assay [5], 35%; in assay [6] it was 72%. For the same compound, the residual activity turned out to be 58% in assay [7], 61% in assay [8], 52% in [9] and 59% in assay [10].

In the case of `CN(C)S(=O)(=O)c1ccc2c(c1)/C(=C/c1cc3c([nH]1)CCCC3)C(=O)N2`, the residual activity in assay [1] was found to be 96%; in [2], 100%; in [3] it was 92%; in assay [4] it was 37%; in assay [5], 56%; in assay [6] it was 93%. The residual activity in assay [7] was 87%; in assay [8], 89%; in assay [9], 73%; in assay [10] it was 74%.

As to `O=C1NC(=O)C(c2cn(CCCO)c3ncccc23)=C1c1cnccn1`, the residual activity in [1] was 96%; in [2], 94%; in assay [3] it was 81%; in [4], 86%; in assay [5] it was 69%; in assay [8], 83%. The values for the residual activity in [9] and in assay [10] were 77% and 92%, respectively.

Regarding `O=C1NC(=O)C(c2cn(CCCn3ccnc3)c3ccccc23)=C1Nc1ccccc1`, the residual activity in [1] is 67%; in assay [3], 66%; in [5], 37%; in assay [8] it was 63%; in assay [9] it was 19%; in assay [10], 22%.

On to `Nc1ncnc2c1c(-c1ccc(Oc3ccccc3)cc1)cn2C1CCCC1`, for which the residual activity in assay [1] was 59%; in [3], 81%; in [4] it was 94%; in assay [5] it was 81%; in assay [7], 77%; in assay [8], 92%. The residual activity in [9] stood at 77%; in assay [10], 61%.

For the compound `COc1ccc(Cl)cc1NC(=O)Nc1cc(C)nc2ccccc12`, the residual activity in assay [1] was found to be 88%; in [2], 98%; in assay [3], 95%; in [7], 85%; in [8] it was 95%; in assay [9], 83%. Besides, in assay [10], the residual activity was determined as 78%.

With `NCCNc1ncc(C(N)=O)c(Nc2cccc(C(F)(F)F)c2)n1`, the residual activity in assay [1] stood at 0%; in assay [2], 78%; in assay [3] it was 25%; in [4], 78%; in assay [5] it was 28%; in assay [8], 73%. For the same compound, the residual activity in assay [9] turned out to be 32%; in [10], 79%.
